The results in this text go back to the supplement of paper PMC10127200.

Counter-ions that a name gives are not always drawn.

The assay has as its system FB. Briefly: Euclidean distance of Cell Painting phenotypic profile (signed KS, 77 features) to DMSO centroid (dimensionless distance); 5 or 10 uM (library dependent); higher = stronger phenotypic change vs DMSO (phenoactivity). The following applies: 48 h. The method, boiled down: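 Five cancer lines, together with a healthy fibroblast line, received library compounds for 48 h at a library-dependent 10 or 5 uM and 0.1% DMSO final. Harmony then derived 77 features from confocal 20X images (9 fields/well) of the stained cells, scoring each as a signed Kolmogorov-Smirnov statistic against same-plate vehicle wells. After plate-position correction, correlation weighting and replicate averaging at the top dose, phenoactivity was taken as each profile's Euclidean distance to the median vehicle profile.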
In turn, `CN(C)CCCOc1nn(Cc2ccccc2)c2ccccc12` [Benzydamine HCl] registered an Euclidean distance of 1.24.

`CC(=O)NCCCS(=O)(=O)O` [Acamprosate Calcium] displayed an Euclidean distance of 0.789.

Compound `CNC(=O)c1cc(Oc2ccc(NC(=O)Nc3ccc(Cl)c(C(F)(F)F)c3)cc2)ccn1` [Sorafenib] registered an Euclidean distance of 1.78.

The compound `C#Cc1cccc(Nc2ncnc3cc4c(cc23)OCCOCCOCCO4)c1` [Icotinib] returned an Euclidean distance of 1.18.

Compound `Cc1cc([C@@H](C)Nc2ccccc2C(=O)O)c2nc(N3CCOCC3)cc(=O)n2c1` had an Euclidean distance of 1.71.

In the case of `CO/N=C(\C(=O)N[C@@H]1C(=O)N2C(C(=O)OCOC(=O)C(C)(C)C)=C(/C=C\c3scnc3C)CS[C@H]12)c1csc(N)n1` [Cefditoren Pivoxil], the Euclidean distance was determined as 1.03.

Take `CC[C@@H](C)Nc1cc(C(=O)N[C@H]2C[C@H]3CC[C@@H](C2)N3c2ccc(C(=O)C3CC3)cn2)c(C)cc1C(N)=O`: the Euclidean distance was 3.15.

As for `CC(C)NCC(O)COc1ccc(CCOCC2CC2)cc1` (stereo not given) [Betaxolol], the Euclidean distance amounted to 0.967.

Turning to `COc1cc2c(cc1OC)[C@@H](Cc1cc(OC)c(OC)c(OC)c1)[N+](C)(CCCOC(=O)CC/C=C/CCC(=O)OCCC[N+]1(C)CCc3cc(OC)c(OC)cc3[C@H]1Cc1cc(OC)c(OC)c(OC)c1)CC2` (stereo not given in full) [Mivacurium chloride], the Euclidean distance worked out at 1.3.

Turning to `O=C(CCc1ccc(O)cc1)c1c(O)cc(O)cc1O[C@@H]1O[C@H](CO)[C@@H](O)[C@H](O)[C@H]1O` [Phlorizin], the Euclidean distance was found to be 0.849.

`Nc1nc2c(ncn2COCCO)c(=O)[nH]1` [Aciclovir]: the Euclidean distance turned out to be 1.32.

For the compound `CCCCC(O)c1ccccc1` (stereo not given) [Fenipentol], the Euclidean distance came to 0.766.

`COc1ccc(CCc2nc3cc(-c4c(C)noc4C)ccc3n2C[C@H](C)N2CCOCC2)cc1Cl` showed an Euclidean distance of 1.73.

The compound `CCCC(=O)Nc1ccc(OCC(O)CNC(C)C)c(C(C)=O)c1` (stereo not given) [Acebutolol HCl] returned an Euclidean distance of 1.3.

The compound `CCn1c(N)c(C(=O)NC)c(=O)c2ccc(C#CC(C)(O)COC)nc21` (stereo not given) yielded an Euclidean distance of 1.97.

Consider `Cc1onc(-c2c(F)cccc2Cl)c1C(=O)N[C@@H]1C(=O)N2[C@@H]1SC(C)(C)[C@@H]2C(=O)O` [Flucloxacillin sodium], for which the Euclidean distance was found to be 1.12.

In turn, `CCCC(=O)O[C@]1(C(=O)COC(C)=O)CC[C@H]2[C@@H]3C[C@H](F)C4=CC(=O)C=C[C@]4(C)[C@@]3(F)[C@@H](O)C[C@@]21C` [Difluprednate] yielded an Euclidean distance of 1.74.

`C=CC(=O)N1CCC([C@@H]2CCNc3c(C(N)=O)c(-c4ccc(Oc5ccccc5)cc4)nn32)CC1` [Zanubrutinib (BGB-3111)] displayed an Euclidean distance of 1.57.

The compound `Cc1cccc(Nc2ccccc2C(=O)O)c1C` [Mefenamic Acid] yielded an Euclidean distance of 1.14.

As to `CN1CCN(c2cc3c(cc2F)c(=O)c(C(=O)O)cn3-c2ccc(F)cc2)CC1` [Difloxacin hydrochloride], the Euclidean distance came to 1.1.

Compound `COc1cc(OC)c(C(=O)CCCN2CCCC2)c(OC)c1` [Buflomedil HCl] returned an Euclidean distance of 1.04.

The compound `O=c1c(O)c(-c2ccc(O)cc2)oc2cc(O)cc(O)c12` [Kaempferol] gave an Euclidean distance of 1.36.

As to `O=C(O)[C@H](O)Cc1ccc(O)c(O)c1` [Danshensu], the Euclidean distance was determined as 0.877.

`CC(C)Cn1cnc2c(N)nc3ccccc3c21` [Imiquimod] displayed an Euclidean distance of 0.784.

Take `CN(C)CCC(c1ccc(Br)cc1)c1ccccn1` (stereo not given) [Brompheniramine hydrogen maleate]: the Euclidean distance came to 1.18.

`CC1=C(/C=C/C(C)=C/C=C/C(C)=C/C(=O)Nc2ccc(O)cc2)C(C)(C)CCC1` [Fenretinide] returned an Euclidean distance of 2.58.

`CC(=O)OCC(=O)[C@H]1CC[C@H]2[C@@H]3CCC4=CC(=O)CC[C@]4(C)[C@H]3CC[C@]12C` [Deoxycorticosterone acetate]: the Euclidean distance stood at 1.02.

The compound `CCCCc1oc2ccccc2c1C(=O)c1cc(I)c(OCCN(CC)CC)c(I)c1` [Amiodarone HCl] showed an Euclidean distance of 1.95.

With `Cc1cc(C#N)cc(C)c1Oc1nc(Nc2ccc(C#N)cc2)nc(N)c1Br` [Etravirine (TMC125)], the Euclidean distance was 0.981.

`Cc1c(C(=O)NN2CCCCC2)nn(-c2ccc(Cl)cc2Cl)c1-c1ccc(I)cc1` gave an Euclidean distance of 1.03.

Regarding `OC(c1cc(C(F)(F)F)nc2c(C(F)(F)F)cccc12)C1CCCCN1` (stereo not given) [Mefloquine HCl], the Euclidean distance amounted to 2.46.

Turning to `Nc1ccn([C@@H]2O[C@H](CO)[C@@H](O)[C@@H]2O)c(=O)n1` [Cytarabine], the Euclidean distance was found to be 3.39.

`Cc1cc(O)c(C(=O)N[C@@H](C(=O)N[C@@H]2C(=O)N3C(C(=O)O)=C(CSc4nnnn4C)CS[C@H]23)c2ccc(O)cc2)cn1` [Cefpiramide sodium] showed an Euclidean distance of 1.17.

Consider `CC/C(=C(\c1ccc(O)cc1)c1ccc(OCCNC)cc1)c1ccccc1` [Endoxifen HCl], for which the Euclidean distance was determined as 3.3.

Take `CNC[C@H](O)c1cccc(O)c1` [Phenylephrine HCl]: the Euclidean distance was 1.34.

As for `COc1cc2c(cc1OC)C(=O)C(CC1CCN(Cc3ccccc3)CC1)C2` (stereo not given) [Donepezil], the Euclidean distance worked out at 0.785.

As for `COc1ccc(-c2nc(N3CCOCC3)c3sc(CN(C)c4ncc(C(=O)NO)cn4)cc3n2)cn1`, the Euclidean distance amounted to 3.52.

With `CCCc1nc(C(C)(C)O)c(C(=O)O)n1Cc1ccc(-c2ccccc2-c2nnn[nH]2)cc1` [Olmesartan], the Euclidean distance was 0.802.

In turn, `O=C1C[C@@H](c2ccc(O)cc2)Oc2cc(O)cc(O)c21` [Naringenin] yielded an Euclidean distance of 1.06.

In the case of `CC[C@@]1(O)C(=O)OCc2c1cc1n(c2=O)Cc2cc3c(CN(C)C)c(O)ccc3nc2-1` [Topotecan], the Euclidean distance was determined as 3.77.
